Holding throughout (details): concentration: 1 μM, replicates: in singlicate; n = 1
Assay [1] has as its system SIK2.
Assay [2] concerns SIK.
The test system of assay [3] is SLK.
Assay [4] has as its system T1, SNARK.
T1 construct: gene NUAK2

Assay [5] concerns SNRK.
Assay [6] relates to SRC.
The test system of assay [7] is SRMS.
In assay [8] the test system is SRPK1.
Assay [9] deals with SRPK2.
Assay [10] has as its system SRPK3.
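Also: KINOMEscan kinase panel screen.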

Consider `COc1cc2ncn(-c3cc(OCC4CCCO4)c(C(N)=O)s3)c2cc1OC` (centres unmarked) [GSK204607], for which the “%Inh” value is listed as 93.5% in assay [1]; 0% in assay [2]; 96.3% in assay [3]; 39% in [4]; 0% in assay [5]; 0% in [6]. Besides, the “%Inh” value in assay [7] is 0%; in assay [8], 28%; in [9] it was 11%; in [10], 0%.
For `COC(=O)c1c(-c2ccccc2)c2cc(C(=O)O)ccc2c(=O)n1Cc1ccccc1`, the “%Inh” value is reported as 0% in assay [1]; 0% in assay [2]; 16% in assay [3]; 5% in assay [4]; 0% in assay [5]; 0% in assay [6]. Besides, the “%Inh” value in assay [7], in assay [8], in assay [9] and in [10] was 0% each time.
In the case of `Cc1ccccc1-n1cnc2c(N)ncnc21` [SKF-97510], the “%Inh” value is 0% in assay [1]; 0% in assay [2]; 100% in assay [3]; 0% in assay [4]; 0% in assay [5]; 13% in assay [6]. The “%Inh” value in [7], in assay [8], in assay [9] and in assay [10] was 0% each time.
`Cc1cccc(-c2cc(Nc3ccncc3)c3ccccc3n2)n1` [GSK223675]: the “%Inh” value in assay [1], in assay [2], in assay [3], in assay [4], in assay [5] and in assay [6] was 0% each time. Moreover, the “%Inh” value in assay [7] is recorded as 0%; in assay [8], 5%; in assay [9], 0%; in [10], 0%.
Regarding `COc1cc2ncnc(Nc3ccc4nc(-c5ccccc5)[nH]c4c3)c2cc1OC.Cl` [GW282450], the “%Inh” value in assay [1] amounted to 2%; in assay [2], 0%; in [3] it was 30%; in [4], 0%; in assay [5], 0%; in assay [6], 0%. Also, the “%Inh” value in assay [7] is 0%; in [8], 3%; in [9], 0%; in [10], 17%.
In the case of `Cc1cccc(-c2nc(C)cc(Nc3ccncc3)n2)n1` [GSK257997], the “%Inh” value in assay [1] amounted to 0%; in [2], 0%; in [3], 42%; in assay [4] it was 4%; in assay [5] it was 0%; in [6], 0%. The “%Inh” value is on record as 0% in [7], 35% in assay [8], 0% in assay [9] and 11% in assay [10].
As for `O=S(=O)(c1ccc(-c2ccnc3[nH]ccc23)cc1)N1CCCC1` [GSK846226], the “%Inh” value in [1] is reported as 0%; in [2], 0%; in assay [3] it was 0%; in [4], 16%; in assay [5], 0%; in assay [6], 0%. Besides, the “%Inh” value is given as 0% in assay [7], 60% in [8], 0% in [9] and 3% in assay [10].
Regarding `CCn1c(-c2ccccn2)nc2cnccc21` [SB-736398], the “%Inh” value in [1] is listed as 3%; in assay [2] it was 0%; in assay [3] it was 8%; in assay [4] it was 0%; in assay [5], 0%; in assay [6] it was 79%. The “%Inh” value in [7] was 0%; in assay [8], 0%; in assay [9] it was 27%; in [10], 5%.
With `O=C(Nc1n[nH]c2cc(-c3cccc(F)c3F)ccc12)C1CC1` [SB-733894], the “%Inh” value in [1] was found to be 0%; in assay [2] it was 0%; in assay [3], 0%; in assay [4], 1%; in assay [5], 3%; in assay [6], 0%. Besides, the “%Inh” value in assay [7] is on record as 3%; in [8], 44%; in assay [9], 22%; in assay [10], 5%.
On to `CC(C)(C)c1ccc(C(=O)Nc2cn3cc(-c4cccnc4)ccc3n2)cc1`, for which the “%Inh” value was found to be 25% in assay [1]; 22% in assay [2]; 19% in [3]; 5% in [4]; 20% in assay [5]; 3% in assay [6]. Moreover, the “%Inh” value is recorded as 0% in [7], 15% in assay [8], 0% in assay [9] and 0% in assay [10].
`COc1ccc(C2=C(Nc3cccc(C(=O)O)c3)C(=O)NC2=O)cc1` [SB-390765]: the “%Inh” value is listed as 9% in assay [1]; 14% in assay [2]; 7% in assay [3]; 8% in assay [4]; 0% in assay [5]; 3% in [6]. In addition, the “%Inh” value in assay [7] was determined as 21%; in assay [8], 0%; in assay [9], 0%; in assay [10], 19%.
Regarding `Cc1cc(NCC(c2ccccc2)c2ccccc2)nc(NCc2ccc(C(F)(F)F)cc2)n1` [GW497681], the “%Inh” value in assay [1], in [2], in assay [3], in [4], in assay [5] and in [6] was 0% each time. Also, the “%Inh” value was determined as 0% in assay [7], 0% in assay [8], 22% in assay [9] and 0% in assay [10].
Turning to `Cc1c(O)cccc1Nc1ccnc2ccc(C(F)(F)F)cc12.Cl` [GW466413], the “%Inh” value in assay [1] was found to be 0%; in assay [2] it was 0%; in assay [3] it was 8%; in [4], 0%; in assay [5], 0%; in [6] it was 79%. In addition, the “%Inh” value in assay [7] was found to be 1%; in assay [8], 21%; in [9], 0%; in assay [10], 0%.
In the case of `NC(=O)c1nnc2ccccc2c1N`, the “%Inh” value in assay [1] amounted to 6%; in assay [2], 9%; in assay [3], 0%; in [4] it was 67%; in assay [5], 14%; in assay [6], 6%. For the same molecule, the “%Inh” value in assay [7] turned out to be 0%; in assay [8] it was 45%; in assay [9], 0%; in assay [10] it was 32%.
For the molecule `Cl.NC(=O)c1cccc(Nc2nccc(Nc3ccc(Oc4cccc(Cl)c4)c(Cl)c3)n2)c1` [GW659008], the “%Inh” value in [1] was found to be 5%; in assay [2], 12%; in assay [3], 32%; in [4], 0%; in assay [5] it was 0%; in assay [6], 25%. Moreover, the “%Inh” value in assay [7] was determined as 37%; in assay [8] it was 0%; in assay [9], 0%; in assay [10], 13%.
Turning to `O=C(Nc1ccccc1)Nc1cccc(Oc2ccc3nccn3n2)c1`, the “%Inh” value in assay [1] is on record as 12%; in assay [2] it was 0%; in [3] it was 12%; in [4], 0%; in assay [5] it was 0%; in assay [6] it was 0%. In addition, the “%Inh” value in assay [7] is given as 0%; in assay [8], 0%; in [9] it was 3%; in assay [10], 29%.
Regarding `CC(C)(C)c1ccc(C(=O)Nc2cn3cc(Cl)ccc3n2)cc1`, the “%Inh” value in assay [1] came out at 0%; in assay [2] it was 4%; in assay [3], 24%; in assay [4], 0%; in [5], 0%; in [6] it was 0%. The “%Inh” value in assay [7], in assay [8], in assay [9] and in assay [10] was 0% each time.

Source of the values: publication PMC5540273 (PLoS ONE, 2017).
